# Source: PubChem BioAssay (EPA / NIEHS)
# Inconclusive results are not listed. Activity calls are given as the source filed them. How the source made its calls, unless noted: active means hit-call score of the fitted dose curve at least 0.9, where 1 is the maximum; inconclusive means response in the unintended direction; inactive means score below 0.9.
# Columns and labels:
# [1] = target: Retinoic acid receptor alpha (Homo sapiens) (UniProt P10276); assay: ATG_DR5_RAR_CIS: Attagene CIS-FACTORIAL HepG2 Assay for human Retinoic Acid Receptor Alpha (RARE), DR5 submotif (AID 2282934; active means hit-call score of the fitted dose curve at least 0.9, where 1 is the maximum; inactive means score below 0.9); conditions: HepG2 Attagene cis-factorial RARE DR5 reporter, mRNA; actives raise or lower the signal
# Sequence of Retinoic acid receptor alpha (Homo sapiens) (P10276 whole entry, looked up): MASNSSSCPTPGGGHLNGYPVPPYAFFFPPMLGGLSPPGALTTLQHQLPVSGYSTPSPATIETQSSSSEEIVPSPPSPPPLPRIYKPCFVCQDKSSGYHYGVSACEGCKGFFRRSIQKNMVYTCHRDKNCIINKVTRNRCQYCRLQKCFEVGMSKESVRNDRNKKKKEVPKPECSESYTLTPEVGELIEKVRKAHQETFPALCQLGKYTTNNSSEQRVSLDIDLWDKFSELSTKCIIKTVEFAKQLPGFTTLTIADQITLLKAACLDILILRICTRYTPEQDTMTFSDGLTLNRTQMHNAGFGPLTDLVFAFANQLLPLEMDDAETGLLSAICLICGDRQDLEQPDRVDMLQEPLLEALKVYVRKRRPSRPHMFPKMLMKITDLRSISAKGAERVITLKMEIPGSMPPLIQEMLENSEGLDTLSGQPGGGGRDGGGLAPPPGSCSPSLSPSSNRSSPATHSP
# In short: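 Transfected HepG2 reporter cells are exposed to chemicals for 24 h. Then RNA is extracted and the DR5 element reporter transcript is measured by RT-PCR and capillary electrophoresis, with bidirectional curve fitting relative to DMSO.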
# [2] = ATG_GAL4_TRANS: Attagene TRANS-FACTORIAL HepG2 Assay for GAL4 (Internal Marker) (AID 2282976); conditions: HepG2 Attagene TRANS GAL4 internal marker reporter
# In short: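 HepG2 cells transiently transfected with multiplexed GAL4-UAS reporter constructs were dosed for 24 h. Reporter mRNA was measured by RT-PCR, 6-FAM primer extension, HpaI digestion and capillary electrophoresis, and gain of signal was fitted relative to DMSO.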
# [3] = ATG_M_06_TRANS: Attagene TRANS-FACTORIAL HepG2 Assay for M06 Transcription Factor (Internal Marker) (AID 2282983); conditions: HepG2 Attagene TRANS M06 internal marker reporter
# In short: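 HepG2 cells transiently transfected with multiplexed GAL4-UAS reporter transcription units; after 24 h compound exposure, reporter mRNA measured by RT-PCR, FAM-labelled primer extension, HpaI digestion and capillary electrophoresis. Gain-of-signal fitted versus DMSO baseline; background control readout.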
# [4] = target: Nuclear receptor subfamily 4 group A member 2 (Homo sapiens) (UniProt P43354); assay: ATG_NURR1_TRANS: Attagene TRANS-FACTORIAL HepG2 Assay for human Nuclear Receptor Related Protein 1 (NURR1) (AID 2282985); conditions: HepG2 Attagene TRANS reporter, mRNA readout
# Sequence of Nuclear receptor subfamily 4 group A member 2 (Homo sapiens) (P43354 whole entry, looked up): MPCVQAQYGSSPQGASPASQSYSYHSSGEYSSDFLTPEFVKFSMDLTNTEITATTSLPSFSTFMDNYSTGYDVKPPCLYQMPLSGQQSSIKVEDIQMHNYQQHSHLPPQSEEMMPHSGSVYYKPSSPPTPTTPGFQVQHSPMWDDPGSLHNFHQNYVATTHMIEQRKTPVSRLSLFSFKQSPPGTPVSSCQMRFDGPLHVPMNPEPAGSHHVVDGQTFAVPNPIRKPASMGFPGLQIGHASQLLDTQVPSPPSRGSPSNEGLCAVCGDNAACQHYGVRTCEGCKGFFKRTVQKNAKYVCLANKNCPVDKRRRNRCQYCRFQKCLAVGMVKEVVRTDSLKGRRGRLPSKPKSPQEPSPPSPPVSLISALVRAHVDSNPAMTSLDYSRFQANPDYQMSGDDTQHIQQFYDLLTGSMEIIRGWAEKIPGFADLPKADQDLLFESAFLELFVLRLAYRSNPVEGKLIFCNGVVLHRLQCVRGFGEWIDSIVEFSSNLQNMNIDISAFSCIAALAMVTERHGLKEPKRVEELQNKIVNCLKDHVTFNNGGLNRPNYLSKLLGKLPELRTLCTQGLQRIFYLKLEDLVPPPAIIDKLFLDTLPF
# In short: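 After 24 h chemical dosing, total RNA from transiently transfected HepG2 cells was reverse-transcribed and reporter cDNA PCR-amplified, FAM-labelled and analysed by capillary electrophoresis. Activity fitted in positive direction, DMSO as negative control.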
# [5] = target: human Peroxisome Proliferator-activated Receptor delta (PPARd), PPARD (gene 5467) (UniProt Q03181); assay: ATG_PPARd_TRANS: Attagene TRANS-FACTORIAL HepG2 Assay for human Peroxisome Proliferator-activated Receptor delta (PPARd) (AID 2283002)
# Sequence of human Peroxisome Proliferator-activated Receptor delta (PPARd), PPARD (gene 5467) (Q03181 whole entry, looked up, the tested form may be a part): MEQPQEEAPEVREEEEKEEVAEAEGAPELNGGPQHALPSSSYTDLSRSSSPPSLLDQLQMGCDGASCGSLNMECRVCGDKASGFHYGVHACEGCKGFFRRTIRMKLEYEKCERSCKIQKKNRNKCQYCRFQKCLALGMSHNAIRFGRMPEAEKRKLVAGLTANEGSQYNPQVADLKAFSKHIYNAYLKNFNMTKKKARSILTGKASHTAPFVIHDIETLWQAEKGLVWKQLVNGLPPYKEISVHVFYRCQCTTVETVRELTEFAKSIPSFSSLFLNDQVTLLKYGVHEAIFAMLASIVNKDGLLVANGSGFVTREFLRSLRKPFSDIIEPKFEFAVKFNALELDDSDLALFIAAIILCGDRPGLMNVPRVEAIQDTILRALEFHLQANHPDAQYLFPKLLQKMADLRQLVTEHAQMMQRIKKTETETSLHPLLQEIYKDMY
# In short: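 Measured quantity: GAL4-UAS reporter transcript induction in HepG2 after 24 h chemical dosing, with NR-Gal4 chimeras supplied by transient transfection. Detection by RT-PCR and capillary electrophoresis; upward fit against DMSO.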
# [6] = target: human RAR-related Orphan Receptor beta (RORb), RORB (gene 6096) (UniProt Q92753); assay: ATG_RORb_TRANS: Attagene TRANS-FACTORIAL HepG2 Assay for human RAR-related Orphan Receptor beta (RORb) (AID 2283010)
# Sequence of human RAR-related Orphan Receptor beta (RORb), RORB (gene 6096) (Q92753 whole entry, looked up, the tested form may be a part): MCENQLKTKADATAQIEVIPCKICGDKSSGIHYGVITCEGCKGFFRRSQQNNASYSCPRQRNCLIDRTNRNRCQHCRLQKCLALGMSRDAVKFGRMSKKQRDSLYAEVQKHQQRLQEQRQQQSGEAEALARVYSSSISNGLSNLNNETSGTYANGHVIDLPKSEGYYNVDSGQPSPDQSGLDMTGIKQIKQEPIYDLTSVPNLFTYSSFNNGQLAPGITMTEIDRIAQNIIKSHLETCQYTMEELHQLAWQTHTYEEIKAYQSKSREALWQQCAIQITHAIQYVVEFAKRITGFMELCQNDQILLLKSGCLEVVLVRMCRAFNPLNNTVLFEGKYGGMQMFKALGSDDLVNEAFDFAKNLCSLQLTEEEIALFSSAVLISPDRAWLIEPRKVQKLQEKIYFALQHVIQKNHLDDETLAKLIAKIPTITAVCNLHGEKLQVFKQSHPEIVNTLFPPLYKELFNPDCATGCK
# In short: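 Readout is reporter-gene mRNA induction, detected as fluorescence after RT-PCR and capillary electrophoresis, fitted for gain of signal against DMSO controls. Transiently transfected HepG2 liver cells carrying GAL4-UAS reporter constructs were treated for 24 hours.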
# [7] = target: human RAR-related Orphan Receptor gamma (RORg), RORC (gene 6097) (UniProt P51449); assay: ATG_RORg_TRANS: Attagene TRANS-FACTORIAL HepG2 Assay for human RAR-related Orphan Receptor gamma (RORg) (AID 2283011);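 on AC50: potency for induction of reporter transcripts above DMSO so activators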
# Sequence of human RAR-related Orphan Receptor gamma (RORg), RORC (gene 6097) (P51449 whole entry, looked up, the tested form may be a part): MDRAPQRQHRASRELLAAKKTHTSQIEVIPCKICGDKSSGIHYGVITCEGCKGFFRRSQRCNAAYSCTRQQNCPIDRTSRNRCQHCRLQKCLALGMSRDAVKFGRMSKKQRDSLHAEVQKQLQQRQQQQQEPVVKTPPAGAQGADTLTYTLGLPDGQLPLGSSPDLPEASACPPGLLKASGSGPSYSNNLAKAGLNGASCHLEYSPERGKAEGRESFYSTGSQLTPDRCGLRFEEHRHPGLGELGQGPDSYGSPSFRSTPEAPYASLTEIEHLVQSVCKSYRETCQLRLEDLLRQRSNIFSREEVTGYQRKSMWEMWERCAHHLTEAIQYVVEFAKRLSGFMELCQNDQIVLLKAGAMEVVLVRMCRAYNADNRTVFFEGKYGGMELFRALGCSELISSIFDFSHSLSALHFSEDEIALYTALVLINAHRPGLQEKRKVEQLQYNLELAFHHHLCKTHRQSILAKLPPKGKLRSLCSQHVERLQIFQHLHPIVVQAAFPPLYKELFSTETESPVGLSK
# In short: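 Readout: reporter transcript induction (RT-PCR, fluorescent primer extension, capillary electrophoresis) after 24 h compound exposure of transiently transfected HepG2 cells carrying a RORg-Gal4 chimera and GAL4-UAS reporters; DMSO served as baseline, with increasing signal fitted.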
# [8] = TOX21_p53_BLA_p2_viability: Viability Assessment in the Tox21 HCT-116 p53 Agonism Beta-lactamase Assay, Phase 2 (AID 2283591);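 further: compound exposure lasted 16 h at 37 °C; actives lower the ATP signal meaning cytotoxicity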
# In short: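 HCT-116 p53-bla cells (4000/well) rested 5 h at 37C, then received compounds in DMSO (217-fold dilution) for 16 h at 37C, 5% CO2. After the CCF4 read, CellTiter-Glo was added; ATP luminescence was read after 30 min at room temperature.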
# [9] = target: Bile acid receptor (Homo sapiens) (UniProt Q96RI1); assay: ATG_IR1_CIS: Attagene CIS-FACTORIAL HepG2 Assay for human Nuclear Receptor Subfamily 1 Group H Member 4 (NR1H4), IR1 submotif (AID 2282946; active means hit-call score of the fitted dose curve at least 0.9, where 1 is the maximum; inactive means score below 0.9); conditions: IR1 reporter transcription, actives raise or lower the signal
# Sequence of Bile acid receptor (Homo sapiens) (Q96RI1 whole entry, looked up): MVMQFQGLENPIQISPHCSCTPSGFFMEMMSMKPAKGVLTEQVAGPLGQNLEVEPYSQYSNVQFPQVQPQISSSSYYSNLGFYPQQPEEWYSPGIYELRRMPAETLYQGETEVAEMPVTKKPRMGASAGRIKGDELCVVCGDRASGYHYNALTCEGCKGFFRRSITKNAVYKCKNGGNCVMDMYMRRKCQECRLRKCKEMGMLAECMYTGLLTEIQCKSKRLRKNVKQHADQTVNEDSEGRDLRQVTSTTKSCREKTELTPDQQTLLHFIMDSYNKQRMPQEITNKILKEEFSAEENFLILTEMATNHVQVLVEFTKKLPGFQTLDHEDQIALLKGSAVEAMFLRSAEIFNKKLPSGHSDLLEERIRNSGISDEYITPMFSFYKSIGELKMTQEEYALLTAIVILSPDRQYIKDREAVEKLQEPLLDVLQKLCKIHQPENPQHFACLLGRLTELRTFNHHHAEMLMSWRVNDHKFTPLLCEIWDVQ
# In short: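 Transient MRTU transfection, HepG2; 24 h dosing; RNA → RT-PCR → 6-FAM primer extension → HpaI digest → capillary electrophoresis fluorescence. Gain/loss of signal fitted relative to DMSO.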
# [10] = ATG_VDRE_CIS: Attagene CIS-FACTORIAL HepG2 Assay for human Vitamin D Receptor Element (VDRE) (AID 2282968; active means hit-call score of the fitted dose curve at least 0.9, where 1 is the maximum; inactive means score below 0.9); conditions: HepG2 VDRE cis-reporter transcription, actives raise or lower the signal
# In short: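 RT-PCR/CE readout of reporter mRNA; HepG2, transient transfection, 24 h dosing; DMSO baseline; bidirectional analysis.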
# [11] = ATG_M_19_TRANS: Attagene TRANS-FACTORIAL HepG2 Assay for M19 Transcription Factor (Internal Marker) (AID 2282974); conditions: HepG2 Attagene TRANS-FACTORIAL M19 internal marker reporter
# In short: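 Transfected HepG2 (GAL4-UAS MRTUs), 24 h compound, TriZol RNA, DNase-treated RT, reporter PCR, FAM label, HpaI digest, CE fluorescence; gain vs DMSO.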
# [12] = target: Oxysterols receptor LXR-beta (Homo sapiens) (UniProt P55055); assay: ATG_LXRb_TRANS: Attagene TRANS-FACTORIAL HepG2 Assay for human Liver X Receptor beta (LXRb) (AID 2282981); conditions: HepG2 Attagene TRANS GAL4-LXRb reporter, mRNA
# In short: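 In this TRANS format, exogenous chimeric NR-Gal4 protein activity, not endogenous factors, drives reporter expression in transfected human HepG2 cells. Exposure lasted 24 h; reporter mRNA was read by fluorescent capillary electrophoresis.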
# [13] = CCTE_Harrill_HTTr_Apoptosis_MCF7: CCTE's 6-hour Apoptosis Assessment for the High-Throughput Transcriptomics (HTTr) Platform, in MCF-7 cells cultured in DMEM + 10% fetal bovine serum, Harrill Lab (AID 2284011; active means hit-call score of the fitted dose curve at least 0.9, where 1 is the maximum; inactive means score below 0.9)
# In short: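 MCF-7 cells in DMEM + 10% fetal bovine serum were exposed to chemicals for 6 hours over an eight-point dilution series. Caspase-3/7 activation was imaged by high content imaging with CellEvent Caspase 3/7 Green; bidirectional fitting used DMSO as baseline.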
# [14] = target: Glucocorticoid receptor (Homo sapiens) (UniProt P04150); assay: ATG_GR_TRANS: Attagene TRANS-FACTORIAL HepG2 Assay for human Glucocorticoid Receptor (GR) (AID 2282978); conditions: HepG2 Attagene TRANS GR reporter, mRNA transcription;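 further: activators score as hits since higher reporter transcript over DMSO is fitted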
# Sequence of Glucocorticoid receptor (Homo sapiens) (P04150 whole entry, looked up): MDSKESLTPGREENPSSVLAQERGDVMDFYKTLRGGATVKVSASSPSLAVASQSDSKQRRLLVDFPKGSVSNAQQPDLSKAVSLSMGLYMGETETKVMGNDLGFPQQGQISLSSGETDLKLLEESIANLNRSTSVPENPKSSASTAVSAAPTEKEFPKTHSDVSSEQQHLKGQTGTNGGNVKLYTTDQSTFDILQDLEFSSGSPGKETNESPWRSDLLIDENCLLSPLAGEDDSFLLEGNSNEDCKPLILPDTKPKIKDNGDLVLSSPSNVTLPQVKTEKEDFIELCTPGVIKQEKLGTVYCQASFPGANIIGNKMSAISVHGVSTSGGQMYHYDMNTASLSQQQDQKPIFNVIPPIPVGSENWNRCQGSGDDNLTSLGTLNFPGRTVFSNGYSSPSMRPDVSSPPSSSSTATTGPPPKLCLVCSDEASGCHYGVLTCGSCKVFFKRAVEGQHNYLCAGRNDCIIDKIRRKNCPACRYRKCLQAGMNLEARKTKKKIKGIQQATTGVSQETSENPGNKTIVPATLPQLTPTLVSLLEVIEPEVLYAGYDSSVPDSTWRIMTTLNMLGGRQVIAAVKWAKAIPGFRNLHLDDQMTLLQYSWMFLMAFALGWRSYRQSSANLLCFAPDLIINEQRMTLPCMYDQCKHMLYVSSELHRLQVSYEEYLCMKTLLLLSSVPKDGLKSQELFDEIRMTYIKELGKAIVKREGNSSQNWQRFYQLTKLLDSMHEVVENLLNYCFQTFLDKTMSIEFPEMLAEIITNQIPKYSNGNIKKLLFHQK
# In short: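 After 24 h incubation with test chemical, transfected HepG2 cells were lysed for RNA; reporter cDNA was amplified, FAM-labelled, HpaI-digested and sized on a capillary analyser. Signal gain relative to DMSO was scored.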
# [15] = target: human Vitamin D Receptor (VDR), VDR (gene 7421) (UniProt P11473); assay: ATG_VDR_TRANS: Attagene TRANS-FACTORIAL HepG2 Assay for human Vitamin D Receptor (VDR) (AID 2283022)
# Sequence of human Vitamin D Receptor (VDR), VDR (gene 7421) (P11473 whole entry, looked up, the tested form may be a part): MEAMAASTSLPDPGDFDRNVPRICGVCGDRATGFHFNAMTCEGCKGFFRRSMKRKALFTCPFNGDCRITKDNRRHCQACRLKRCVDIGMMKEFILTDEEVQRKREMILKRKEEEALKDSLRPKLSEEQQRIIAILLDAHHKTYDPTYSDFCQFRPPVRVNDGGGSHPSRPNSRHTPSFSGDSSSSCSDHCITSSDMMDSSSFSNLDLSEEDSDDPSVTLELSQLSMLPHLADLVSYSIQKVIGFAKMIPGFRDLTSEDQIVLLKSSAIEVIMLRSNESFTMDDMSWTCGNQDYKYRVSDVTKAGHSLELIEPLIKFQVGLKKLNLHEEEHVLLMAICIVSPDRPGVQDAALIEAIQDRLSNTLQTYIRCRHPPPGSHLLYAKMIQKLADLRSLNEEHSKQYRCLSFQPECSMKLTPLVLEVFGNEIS
# In short: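 HepG2 cells were transiently transfected with multiple GAL4-UAS reporter units, so signal reflects exogenous chimeric receptor-Gal4 activity. After 24 h compound exposure, reporter mRNA was measured by RT-PCR, fluorescent labelling and capillary electrophoresis, fitted for gain of signal versus DMSO.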
# [16] = TOX21_p53_BLA_p3_viability: Viability Assessment in the Tox21 HCT-116 p53 Agonism Beta-lactamase Assay, Phase 3 (AID 2283593);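 further: cells exposed to compound for 16 h before reading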
# In short: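 HCT-116 cells (4000/well) rested 5 h at 37C, then got DMSO compounds by pin tool (217-fold dilution) for 16 h at 37C, 5% CO2. After the bla read, CellTiter-Glo was added and luminescence read at 30 min, room temperature.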
# [17] = TOX21_p53_BLA_p4_viability: Viability Assessment in the Tox21 HCT-116 p53 Agonism Beta-lactamase Assay, Phase 4 (AID 2283597);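 further: hits lower the luminescence signal meaning cytotoxicity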
# In short: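 HCT116 p53-bla cells (4000/well) rested 5 h at 37C, then received compounds in DMSO (217-fold dilution) for 16 h at 37C, 5% CO2. CellTiter-Glo was added after the CCF4-AM read, and luminescence was read after 30 min at room temperature.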
# [18] = ATG_ERE_CIS: Attagene CIS-FACTORIAL HepG2 Assay for Estrogen Response Element (ERE) (AID 2282940; active means hit-call score of the fitted dose curve at least 0.9, where 1 is the maximum; inactive means score below 0.9); conditions: HepG2 ERE cis-reporter, Attagene RNA transcript; actives raise or lower the signal
# In short: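 Human liver cells (HepG2) bearing transiently transfected, promoter-regulated reporter units were exposed 24 h. Reporter mRNA induction was detected by capillary electrophoresis of labelled RT-PCR products and fitted bidirectionally to DMSO.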
# [19] = ATG_GRE_CIS: Attagene CIS-FACTORIAL HepG2 Assay for human Glucocorticoid Response Elements (GRE) (AID 2282947; active means hit-call score of the fitted dose curve at least 0.9, where 1 is the maximum; inactive means score below 0.9); conditions: HepG2 GRE cis-reporter, Attagene multiplex mRNA; actives raise or lower the signal
# In short: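 Following 24 h chemical exposure of transiently transfected HepG2 cells, total RNA was reverse-transcribed and reporter cDNA amplified, fluorescently labelled and sized by capillary electrophoresis. Signal gain or loss was fitted relative to DMSO vehicle.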
# [20] = target: Hepatocyte nuclear factor 4-alpha (Homo sapiens) (UniProt P41235); assay: ATG_HNF4a_TRANS: Attagene TRANS-FACTORIAL HepG2 Assay for human Hepatocyte Nuclear Factor 4 alpha (HNF4a) (AID 2282982); conditions: HepG2 HNF4a transactivation reporter, mRNA readout
# Sequence of Hepatocyte nuclear factor 4-alpha (Homo sapiens) (P41235 whole entry, looked up, the tested form may be a part): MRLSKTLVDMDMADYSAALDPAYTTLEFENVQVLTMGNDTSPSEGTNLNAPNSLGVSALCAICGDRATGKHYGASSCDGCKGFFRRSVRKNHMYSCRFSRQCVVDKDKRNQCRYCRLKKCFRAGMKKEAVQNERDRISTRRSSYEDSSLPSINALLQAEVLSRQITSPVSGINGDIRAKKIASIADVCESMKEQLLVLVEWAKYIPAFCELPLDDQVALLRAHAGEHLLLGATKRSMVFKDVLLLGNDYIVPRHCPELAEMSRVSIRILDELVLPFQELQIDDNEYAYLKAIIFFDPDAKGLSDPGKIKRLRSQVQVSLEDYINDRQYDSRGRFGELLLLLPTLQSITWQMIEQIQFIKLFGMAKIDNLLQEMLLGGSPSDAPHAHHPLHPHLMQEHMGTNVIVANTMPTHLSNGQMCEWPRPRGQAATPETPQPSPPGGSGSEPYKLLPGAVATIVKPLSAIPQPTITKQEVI
# In short: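 Cells used were human HepG2, transiently carrying GAL4-UAS reporter units read out against exogenous NR-GAL4 chimeras. Reporter transcript levels after 24 h dosing were quantified by fluorescent RT-PCR and capillary electrophoresis.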
compound,measurement,setting,value
CCCCOC(=O)CCC(=O)OCCCC,outcome,[1],inactive
same,outcome,[2],inactive
same,outcome,[3],inactive
same,outcome,[4],inactive
same,outcome,[5],inactive
same,outcome,[6],inactive
same,outcome,[7],inactive
same,outcome,[8],inactive
COc1cc(OC)nc(Oc2cccc(Oc3nc(OC)cc(OC)n3)c2C(=O)O)n1,outcome,[9],inactive
same,outcome,[10],inactive
same,outcome,[11],inactive
same,outcome,[2],inactive
same,outcome,[12],inactive
same,outcome,[4],inactive
same,outcome,[5],inactive
same,outcome,[6],inactive
same,outcome,[8],inactive
same,outcome,[13],inactive
CC(C)COP(=O)(OCC(C)C)OCC(C)C,outcome,[9],inactive
same,outcome,[14],inactive
same,outcome,[15],inactive
same,outcome,[8],inactive
same,outcome,[16],inactive
same,outcome,[17],inactive
Cc1cc(C)c(C2=C(OC(=O)CC(C)(C)C)C3(CCCC3)OC2=O)c(C)c1,outcome,[18],inactive
same,outcome,[9],inactive
same,outcome,[19],inactive
same,outcome,[11],inactive
same,outcome,[2],inactive
same,outcome,[20],inactive
same,outcome,[4],inactive
CC(C)(C)C(O)C(Oc1ccc(-c2ccccc2)cc1)n1cncn1 (stereo not given),outcome,[18],inactive
same,AC50,[9],55.2 µM (active)
same,outcome,[19],inactive
same,AC50,[10],9 µM (active)
same,outcome,[11],inactive
same,outcome,[2],inactive
same,outcome,[14],inactive
same,outcome,[3],inactive
same,AC50,[4],53.9 µM (active)
same,outcome,[5],inactive
same,outcome,[15],inactive
same,outcome,[13],inactive
CC(C)(C)C(=O)CCl,outcome,[18],inactive
same,outcome,[10],inactive
same,outcome,[11],inactive
same,outcome,[20],inactive
same,AC50,[4],135 µM (active)
same,outcome,[5],inactive
same,outcome,[6],inactive
same,AC50,[7],134 µM (active)
same,outcome,[8],inactive
same,outcome,[16],inactive
same,outcome,[17],inactive
same,outcome,[13],inactive
